Drawing on PubChem BioAssay (Tox21), this text covers Potency and activity change, positive = activation for 22 compounds.

Molecules are shown by their SMILES. Where “and” joins values, the source holds several entries; their conditions need not be identical. Equal entries are not always repeated. Results filed as inconclusive are left out. Where a structure was tested more than once in an assay, its records may differ in their call. Calls of active or inactive are those of the source. Unless noted, calls come from the whole dose curve; as a rule, active = well fitted curve in the direction sought with a large enough effect in the repeat runs; inconclusive = weak or mixed curves; inactive = no such curve, though single readings can be large; an effect the other way counts as inactive or inconclusive.

A short description of assay [1]: qHTS assay to identify small molecule agonists of the hypoxia (HIF-1) signaling pathway - cell viability counter screen (AID 1224844; calls by dose curve; note: nearly all actives have a fitted effect of over 50% in size; note: potency is the fitted concentration of half-maximal effect). The gist of the method: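 HRE-bla ME-180; 0.5% dFBS; cpd 17 h, 37C, 5% CO2; CellTiter-Glo lum., 30 min RT, post-FRET read, same wells.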
On the technique in general: qHTS replaces the single test concentration by a dilution series.

Assay [2] can be described thus: qHTS assay to identify small molecule agonists of H2AX - cell viability counter screen (AID 1224847; calls by dose curve; note: nearly all actives have a fitted effect of over 30% in size; note: potency is the fitted concentration of half-maximal effect). The gist of the method: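 Cytotoxicity counter screen in wild-type CHO-K1 cells: a 3 hr compound treatment at 37C across 15 concentrations, followed by CellTiter-Glo luminescence to gauge viable cells.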
Assay [3] can be described thus: qHTS assay to identify small molecule antagonists of the estrogen related receptor (ERR) signaling pathway from Tox21 library (AID 1224848). Note: potency is the fitted concentration of half-maximal effect; nearly all actives have a fitted effect of over 50% in size. The gist of the method: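 Compounds dissolved in DMSO are pin-transferred onto ERR reporter cells (2,000 per well) that have settled for 6 h at 37 C. Plates then incubate 18 h at 37 C before ONE-Glo luciferase reagent and a luminescence read 30 min later.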

Assay [4] is described as follows: qHTS RealTime-Glo MT Cell Viability Assay in HepG2 cells - 24 hour (AID 1224867). Note: nearly all actives have a fitted effect of over 50% in size. Note: potency is the fitted concentration of half-maximal effect. The gist of the method: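 HepG2 suspension premixed with RealTime-Glo reagents is plated at 600 cells per well and left 5 h at 37 C/5% CO2. Compounds in DMSO then go in, and bioluminescence reflecting viable cell number is recorded over 40 h.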
A short description of assay [5]: qHTS RealTime-Glo MT Cell Viability Assay in HEK293 cells - 32 hour (AID 1224868). Note: nearly all actives have a fitted effect of over 50% in size. Note: potency is the fitted concentration of half-maximal effect. Put shortly:
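Reads taken at 0, 8, 16, 24, 32 and 40 h from the same wells. HEK293 cells (600/well) carried RealTime-Glo reagents from seeding, with compound added after a 5 h settle at 37 C.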

A short description of assay [6]: A CellTox Green Cytotoxicity Assay to monitor cytotoxicity in HEK293 cells - 0 hour (AID 1224869). The gist of the method:
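Tox21 screen in HEK293: membrane-impermeant cyanine dye fluoresces on binding dead-cell DNA; compound pinned 5 h post-seeding, plates held at 37 C, signal read repeatedly through 40 h.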

A short description of assay [7]: qHTS RealTime-Glo MT Cell Viability Assay in HepG2 cells - 40 hour (AID 1224870). Note: nearly all actives have a fitted effect of over 50% in size. Note: potency is the fitted concentration of half-maximal effect. Put shortly:
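HepG2 cells (600/well) mixed with RealTime-Glo MT reagent, settled 5 h at 37 C/5% CO2 before compound addition. Nonlytic NanoLuc luminescence from viable-cell prosubstrate reduction read repeatedly during 40 h treatment at 37 C.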

The nature of assay [8]: qHTS assay to identify small molecule agonists of the estrogen related receptor (ERR) signaling pathway from Tox21 library (AID 1224849; calls by dose curve; note: % is set by controls: 0 for no effect and ±100 for the full control effect; nearly all actives have a fitted effect of over 15% in size). The note with it: ERR reporter cell line, ONE-Glo luciferase, 18 h. Put shortly:
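Tox21 compounds tested for ERR agonism in an NTP reporter cell line: 18 h treatment at 37 C, then ONE-Glo luminescence.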

[9] abbreviates: at 92.4 µM (top of the series) unless noted.

Regarding `CCCC1O[C@@H]2C[C@H]3[C@@H]4CCC5=CC(=O)C=C[C@]5(C)[C@H]4[C@@H](O)C[C@]3(C)[C@]2(C(=O)CO)O1` (some centres not stated), the Potency is 49 µM (active) and 54.9 µM (active) in assay [1]; 27.3 µM (active) and 34.4 µM (active) in assay [3]; 24.6 µM (active) and 43.6 µM (active) in assay [5]. For the same compound, the Potency entry in assay [2], in assay [4], in assay [6] and in assay [7] was “inactive” in each case.

As to `[Cl][Bi]([Cl])([c]1ccccc1)([c]1ccccc1)[c]1ccccc1`, the Potency is 19.4 µM (active) in assay [1]; 35.5 µM (active) in assay [2]; 6.88 µM (active) in assay [4]; 2.44 µM (active) in assay [5]; 7.71 µM (active) in assay [7]. In addition, in assay [6], the Potency entry is “inactive”.

Turning to `[Cl][Au]([Cl])[Cl]`, the Potency is 3.89 µM (active) in assay [1], 3.06 µM (active) in assay [3], 9.77 µM (active) in assay [4] and 8.71 µM (active) in assay [7]. The activity change, positive = activation in assay [8] (setting [9]) is -67.4% (inactive). Also, the Potency result in assay [6] was “inactive”.

Turning to `CC1=C(C(=O)OC(C)C)C(c2cccc([N+](=O)[O-])c2)C(C(=O)OC2CN(C(c3ccccc3)c3ccccc3)C2)=C(N)N1` (configuration not stated), the Potency was 6.74 µM (active) in assay [1]; 55.2 µM (active) in assay [2]; 26.6 µM (active) in assay [3]; 21.3 µM (active) in assay [4]; 23.9 µM (active) in assay [7]. For the same compound, the Potency result in assay [6] was “inactive”.

For the compound `CCCCCCCC/C=C\CCCCCCCCOCCO`, the Potency was 28.4 µM (active) in assay [1], 65.6 µM (active) in assay [2] and 3.19 µM (active) in assay [5]. In addition, in assay [6], the Potency entry is “inactive”.

For `CC1=C(/C=C/C(C)=C/C=C/C(C)=C/C=O)C(C)(C)CCC1`, the figures for the Potency in assay [1], in assay [2] and in assay [5] were 30.7 µM (active), 39.9 µM (active) and 19.4 µM (active), respectively. In addition, the Potency result in assay [6] was “inactive”.

With `COc1cccc2c1C(=O)c1c(O)c3c(c(O)c1C2=O)C[C@@](O)(C(=O)CO)C[C@@H]3O[C@H]1C[C@H](N)[C@H](O[C@@H]2CCCCO2)[C@H](C)O1`, the Potency is 12 µM (active) in assay [1], 4.22 µM (active) in assay [3], 2.13 µM (active) in assay [4] and 0.239 µM (active) in assay [5]. In addition, in assay [8] (setting [9]), the activity change, positive = activation is -55.4% [at 42.5 µM] (inactive). The Potency result in assay [6] was “inactive”.

Consider `CCN(CC)CCCC(C)Nc1c2ccc(Cl)cc2nc2ccc(OC)cc12` (configuration not stated), for which the Potency in assay [1] was 16.9 µM (active); in assay [4] it was 6.74 µM (active); in assay [5] it was 2.68 µM (active); in assay [7], 5.35 µM (active). For the same compound, the Potency result in assay [2] and in assay [6] was “inactive” each time.

For the compound `N=C1N=C(N)c2cc3ccccc3cc21`, the Potency in assay [1] was 15.5 µM (active); in assay [2] it was 127 µM (active); in assay [3], 68.6 µM (active); in assay [5] it was 19.5 µM (active); in assay [7], 24.5 µM [cytotoxic] (active). Besides, the activity change, positive = activation in assay [8] (setting [9]) was 2.31% (active). Moreover, the Potency result in assay [6] was “inactive”.

Consider `Cc1cc(O)c2ccccc2c1O`, for which the Potency is 13.4 µM (active) in assay [1]; 5.52 µM (active) in assay [2]; 13.3 µM (active) in assay [3]; 8.49 µM (active) in assay [5]; 13.4 µM (active) in assay [7]. Moreover, in assay [8] (setting [9]), the activity change, positive = activation is -47.1% [at 42.5 µM] (inactive). Moreover, in assay [6], the Potency result is “inactive”.

With `Clc1ccccc1C(c1ccccc1)(c1ccccc1)n1ccnc1`, the Potency in assay [1] is 21.9 µM (active); in assay [3], 3.86 µM (active) and 11.9 µM (active); in assay [4], 21.9 µM (active) and inactive; in assay [5], 21.9 µM (active) and 6.74 µM (active); in assay [7], 24.5 µM (active) and inactive. In addition, the activity change, positive = activation in assay [8] (at 42.5 µM (top of the series)) is -60.3% (inactive); in assay [8] (at 92.4 µM (top of the series)), -72.6% (inactive). The Potency result in assay [6] is “inactive”.

On to `CNc1ccc(O)cc1`, for which the results for the Potency in assay [1], in assay [2] and in assay [5] were 21.8 µM (active), 101 µM (active) and 12.3 µM (active), respectively. Further, the activity change, positive = activation in assay [8] (setting [9]) is -69.6% (inactive). For the same compound, the Potency result in assay [6] is “inactive”.

For the compound `O=C(Nc1cccc(C(F)(F)F)c1)c1cc(Br)cc(Br)c1O`, the Potency in assay [1] is 19.5 µM (active); in assay [2], 16 µM (active); in assay [5] it was 4.36 µM (active); in assay [7], 21.9 µM (active). In addition, the Potency entry in assay [6] is “inactive”.

Turning to `CCC(C)Nc1ccc(NC(C)CC)cc1` (configuration not stated), the Potency in assay [1] was 12.5 µM (active); in assay [2], 23 µM (active); in assay [3], 6.23 µM (active); in assay [4], 17.7 µM (active); in assay [5] it was 4.45 µM (active); in assay [7] it was 17.7 µM (active). The activity change, positive = activation in assay [8] (setting [9]) is -80.2% (inactive). The Potency entry in assay [6] was “inactive”.

`CCCCCCCCCCCC[N+](C)(C)CCCCCCCCCCCC`: the Potency in assay [1] is 21.9 µM (active); in assay [2] it was 28.4 µM (active); in assay [3], 13.7 µM (active); in assay [5] it was 5.49 µM (active). Also, the activity change, positive = activation in assay [8] (setting [9]) was -72.6% (inactive). In addition, the Potency entry in assay [6] was “inactive”.

For the compound `O=S1(=O)CC(Cl)(Cl)C(Cl)(Cl)C1`, the Potency was 3.89 µM (active) in assay [1], 25.3 µM (active) in assay [2], 15.4 µM (active) in assay [3] and 6.92 µM (active) in assay [4]. For the same compound, the activity change, positive = activation in assay [8] (setting [9]) was -79.8% (inactive). Further, the Potency result in assay [6] is “inactive”.

In the case of `CCCCCCCCCCCC(=O)NCCCN(C)C`, the Potency in assay [1] was 49 µM (active); in assay [2], 101 µM (active); in assay [5] it was 38.9 µM (active); in assay [7] it was 38.9 µM (active). For the same compound, the Potency entry in assay [6] was “inactive”.

On to `Cc1cc(O)c(C(C)(C)C)cc1Sc1cc(C(C)(C)C)c(O)cc1C`, for which the Potency in assay [1] was 9.75 µM (active); in assay [2] it was 17.9 µM (active); in assay [3], 13.7 µM (active); in assay [5] it was 21.8 µM (active); in assay [7], 48.9 µM (active). In addition, the Potency result in assay [6] was “inactive”.

In the case of `O=C1C=CC(=O)N1c1ccc(Cc2ccc(N3C(=O)C=CC3=O)cc2)cc1`, the Potency in assay [1] was 11 µM (active); in assay [2] it was 50.5 µM (active); in assay [4] it was 12.3 µM (active); in assay [5], 11 µM (active); in assay [7], 15.5 µM (active). In addition, the Potency entry in assay [6] is “inactive”.

For the compound `NC(=O)C1(N2CCCCC2)CCN(CCCN2c3ccccc3CCc3ccc(Cl)cc32)CC1`, the Potency in assay [1] was 21.3 µM (active); in assay [2] it was 55.2 µM (active); in assay [5] it was 21.3 µM (active); in assay [7], 23.9 µM (active). Besides, in assay [6], the Potency result is “inactive”.

Consider `CC(=O)SC[C@@H](Cc1ccccc1)C(=O)NCC(=O)OCc1ccccc1`, for which the Potency result in assay [1], in assay [2], in assay [4], in assay [5], in assay [6] and in assay [7] was “inactive” in each case.

For `On1ccccc1=S`, the Potency in assay [1] is 0.432 µM (active); in assay [3] it was 1.21 µM (active); in assay [4], 0.544 µM (active); in assay [5], 4.32 µM (active); in assay [7] it was 0.485 µM (active). In addition, in assay [8] (setting [9]), the activity change, positive = activation is -71.1% (inactive). In addition, the Potency entry in assay [6] is “inactive”.
